Molecules are shown by their SMILES. The panel holds about 79,000 compounds, 15% with a hit somewhere; the sample as a whole holds those more often. Values without a mark were called inactive. Active and inactive are the calls of the source. No stated cut-off is given here; in the data, active means growth inhibition above about 70%; inactive means the rest.

The nature of experiment [1]: NCI Yeast Anticancer Drug Screen. Data for the rad50 strain (AID 155).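 Further: 0% = growth of vehicle-only cultures of the same strain.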 Particulars: S. cerevisiae rad50 strain growth inhibition, active compounds read high. The procedure, abridged: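 Vehicle-treated cultures provide the reference for the growth inhibition reported for compound-exposed, repair-deficient yeast.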
The nature of experiment [2]: NCI Yeast Anticancer Drug Screen. Data for the mec2-1 strain (AID 157). The following applies: S. cerevisiae mec2-1 strain, active compounds read high. A digest of the protocol:
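Readout is yeast growth inhibition, normalised to vehicle-treated controls, in the mec2-1 strain exposed to compound.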

A short description of experiment [3]: NCI Yeast Anticancer Drug Screen. Data for the sgs1 mgt1 strain (AID 161).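 Further: 0% = growth of cultures given vehicle only.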 Particulars: S. cerevisiae sgs1 mgt1 strain, active compounds read high. A digest of the protocol:
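Yeast cells carrying a defined DNA-repair defect were exposed to test compounds. Growth inhibition was measured relative to vehicle-treated controls.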

Experiment [4] in a line: NCI Yeast Anticancer Drug Screen. Data for the cln2 rad14 strain (AID 165).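 Further: 0% = growth equal to vehicle treated cultures.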 Particulars: S. cerevisiae cln2 rad14 strain, active compounds read high. A digest of the protocol:
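Relative to vehicle controls, growth inhibition of compound-treated cln2 rad14 yeast was recorded.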

Experiment [5] can be described thus: NCI Yeast Anticancer Drug Screen. Data for the bub3 strain (AID 167). Particulars: S. cerevisiae bub3 mutant strain, active compounds read high. The procedure, abridged:
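Mutant yeast screening strain plus compound; vehicle-treated cultures serve as the 0% inhibition reference.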

Experiment [6] is described as follows: NCI Yeast Anticancer Drug Screen. Data for the mlh1 rad18 strain (AID 175). Particulars: S. cerevisiae mlh1 rad18 strain growth inhibition, active compounds read high. The procedure, abridged:
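Test agents were incubated with a yeast strain of defined genotype (DNA damage repair defect). Inhibition of growth was derived by comparison with vehicle-exposed cultures.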

Where [7] appears, read: at 5.0 µM (retest, dose inferred, filed as 0.5).
Setting [8] is: at 50.0 µM (retest, dose inferred, filed as 5.0).

As to `CCCCCCC(Sc1n[nH]c(=O)[nH]c1=O)C(=O)OCC` (stereo not given), the growth inhibition is 3% in experiment [1] (setting [7]); 76% (active) in experiment [1] (setting [8]); 61.5% in experiment [1] (at 50.0 µM); -1% in experiment [2] (setting [7]); 80% (active) in experiment [2] (setting [8]); 52.9% in experiment [2] (at 50.0 µM). The growth inhibition in experiment [3] (setting [7]) is 1%; in experiment [3] (setting [8]), 88% (active); in experiment [3] (at 50.0 µM) it was 77.6% (active); in experiment [4] (setting [7]), 3%; in experiment [4] (setting [8]) it was 83% (active); in experiment [4] (at 50.0 µM) it was 52%. Moreover, the growth inhibition in experiment [5] (setting [7]) is 2%; in experiment [5] (setting [8]), 77% (active); in experiment [5] (at 50.0 µM), 43.5%; in experiment [6] (setting [7]), -2%; in experiment [6] (setting [8]), 89% (active); in experiment [6] (at 50.0 µM), 61.1%.

For the compound `COc1ccc(NC(=O)Nc2ccc(Cl)cc2)nn1`, the growth inhibition was -1% in experiment [1] (setting [7]); 4% in experiment [1] (setting [8]); -10% in experiment [1] (at 50.0 µM); -4% in experiment [2] (setting [7]); -3% in experiment [2] (setting [8]); 20.4% in experiment [2] (at 50.0 µM). The growth inhibition in experiment [3] (setting [7]) is -3%; in experiment [3] (setting [8]) it was 3%; in experiment [3] (at 50.0 µM), 1.3%; in experiment [4] (setting [7]) it was -14%; in experiment [4] (setting [8]), -8%; in experiment [4] (at 50.0 µM) it was 33.8%. Moreover, the growth inhibition was -9% in experiment [5] (setting [7]); -7% in experiment [5] (setting [8]); -8.05% in experiment [5] (at 50.0 µM); -7% in experiment [6] (setting [7]); 3% in experiment [6] (setting [8]); -3.9% in experiment [6] (at 50.0 µM).

In the case of `COC1OC(CBr)C(OC(c2ccccc2)(c2ccccc2)c2ccccc2)C(OC(c2ccccc2)(c2ccccc2)c2ccccc2)C1OC(c1ccccc1)(c1ccccc1)c1ccccc1` (stereo not given), the growth inhibition was -11% in experiment [1] (setting [7]); 11% in experiment [1] (setting [8]); 98.8% (active) in experiment [1] (at 50.0 µM); -12% in experiment [2] (setting [7]); -27% in experiment [2] (setting [8]); 98.7% (active) in experiment [2] (at 50.0 µM). Moreover, the growth inhibition in experiment [3] (setting [7]) is -11%; in experiment [3] (setting [8]), -9%; in experiment [3] (at 50.0 µM), 98.5% (active); in experiment [4] (setting [7]), -8%; in experiment [4] (setting [8]) it was 33%; in experiment [4] (at 50.0 µM) it was 96.5% (active). Also, the growth inhibition was -2% in experiment [5] (setting [7]); 25% in experiment [5] (setting [8]); 97.7% (active) in experiment [5] (at 50.0 µM); -5% in experiment [6] (setting [7]); 32% in experiment [6] (setting [8]); 98% (active) in experiment [6] (at 50.0 µM).

For `CN1C/C(=C\c2ccccc2)C(=O)C(c2ccccc2)C1` (stereo not given), the growth inhibition is -1% in experiment [1] (setting [7]); 94% (active) in experiment [1] (setting [8]); 1.9% in experiment [1] (at 50.0 µM); 0% in experiment [2] (setting [7]); 95% (active) in experiment [2] (setting [8]); 19.9% in experiment [2] (at 50.0 µM). In addition, the growth inhibition was 0% in experiment [3] (setting [7]); 96% (active) in experiment [3] (setting [8]); 28.8% in experiment [3] (at 50.0 µM); 1% in experiment [4] (setting [7]); 94% (active) in experiment [4] (setting [8]); -20.6% in experiment [4] (at 50.0 µM). The growth inhibition in experiment [5] (setting [7]) was -7%; in experiment [5] (setting [8]), 95% (active); in experiment [5] (at 50.0 µM) it was 77.2% (active); in experiment [6] (setting [7]) it was -1%; in experiment [6] (setting [8]) it was 95% (active); in experiment [6] (at 50.0 µM) it was 31.4%.

For the compound `Cc1ccc(C(CN)(CCBr)c2ccc(C)cc2)cc1`, the growth inhibition in experiment [1] (setting [7]) is 63%; in experiment [1] (setting [8]), 99% (active); in experiment [1] (at 50.0 µM), 99.5% (active); in experiment [2] (setting [7]), 50%; in experiment [2] (setting [8]) it was 98% (active); in experiment [2] (at 50.0 µM), 99.5% (active). Also, the growth inhibition in experiment [3] (setting [7]) was 59%; in experiment [3] (setting [8]), 99% (active); in experiment [3] (at 50.0 µM), 99.7% (active); in experiment [4] (setting [7]), 19%; in experiment [4] (setting [8]), 90% (active); in experiment [4] (at 50.0 µM), 99.4% (active). Also, the growth inhibition in experiment [5] (setting [7]) is 36%; in experiment [5] (setting [8]) it was 91% (active); in experiment [5] (at 50.0 µM) it was 99% (active); in experiment [6] (setting [7]), 92% (active); in experiment [6] (setting [8]) it was 98% (active); in experiment [6] (at 50.0 µM), 99.5% (active).

Turning to `CCOC(=O)C1=C(c2ccccc2)N(C)c2ccccc2S1`, the growth inhibition in experiment [1] (setting [7]) was 4%; in experiment [1] (setting [8]) it was 55%; in experiment [1] (at 50.0 µM) it was 75.9% (active); in experiment [2] (setting [7]), 4%; in experiment [2] (setting [8]), 92% (active); in experiment [2] (at 50.0 µM) it was 80.7% (active). For the same compound, the growth inhibition in experiment [3] (setting [7]) is 5%; in experiment [3] (setting [8]) it was 64%; in experiment [3] (at 50.0 µM), 76.2% (active); in experiment [4] (setting [7]), -1%; in experiment [4] (setting [8]), -7%; in experiment [4] (at 50.0 µM) it was -0.8%. The growth inhibition was 2% in experiment [5] (setting [7]); 78% (active) in experiment [5] (setting [8]); 87% (active) in experiment [5] (at 50.0 µM); 1% in experiment [6] (setting [7]); 62% in experiment [6] (setting [8]); 67.2% in experiment [6] (at 50.0 µM).

Take `COC1CCC2(C)C(=CCC3C4CC(OC(C)=O)CC4(C)CCC32)C1` (stereo not given): the growth inhibition is 0% in experiment [1] (setting [7]); 5% in experiment [1] (setting [8]); 5.25% in experiment [1] (at 50.0 µM); -2% in experiment [2] (setting [7]); 5% in experiment [2] (setting [8]); 0.45% in experiment [2] (at 50.0 µM). Moreover, the growth inhibition in experiment [3] (setting [7]) was 2%; in experiment [3] (setting [8]) it was 3%; in experiment [3] (at 50.0 µM), -4.15%; in experiment [4] (setting [7]), -1%; in experiment [4] (setting [8]), 4%; in experiment [4] (at 50.0 µM), 9.5%. The growth inhibition in experiment [5] (setting [7]) is 0%; in experiment [5] (setting [8]), 6%; in experiment [5] (at 50.0 µM) it was -7.3%; in experiment [6] (setting [7]), 2%; in experiment [6] (setting [8]) it was 9%; in experiment [6] (at 50.0 µM), -4.2%.

For the compound `O=C(c1ccc([N+](=O)[O-])cc1)c1[nH]c2ccccc2c(=O)c1-c1ccccc1`, the growth inhibition is -2% in experiment [1] (setting [7]); 96% (active) in experiment [1] (setting [8]); 98% (active) in experiment [1] (at 50.0 µM); 14% in experiment [2] (setting [7]); 99% (active) in experiment [2] (setting [8]); 99% (active) in experiment [2] (at 50.0 µM). Moreover, the growth inhibition in experiment [3] (setting [7]) was 0%; in experiment [3] (setting [8]), 99% (active); in experiment [3] (at 50.0 µM), 98.6% (active); in experiment [4] (setting [7]) it was -3%; in experiment [4] (setting [8]), 95% (active); in experiment [4] (at 50.0 µM), 98.6% (active). Also, the growth inhibition was -2% in experiment [5] (setting [7]); 98% (active) in experiment [5] (setting [8]); 98.7% (active) in experiment [5] (at 50.0 µM); 25% in experiment [6] (setting [7]); 99% (active) in experiment [6] (setting [8]); 99% (active) in experiment [6] (at 50.0 µM).

On to `Nc1ccc(O)c2ccccc12`, for which the growth inhibition in experiment [1] (setting [7]) is 19%; in experiment [1] (setting [8]), 80% (active); in experiment [1] (at 50.0 µM), 85.5% (active); in experiment [2] (setting [7]), -4%; in experiment [2] (setting [8]) it was 83% (active); in experiment [2] (at 50.0 µM), 63.8%. Further, the growth inhibition in experiment [3] (setting [7]) was 7%; in experiment [3] (setting [8]), 63%; in experiment [3] (at 50.0 µM), 68.3%; in experiment [4] (setting [7]), -10%; in experiment [4] (setting [8]) it was 8%; in experiment [4] (at 50.0 µM), 10.1%. Also, the growth inhibition in experiment [5] (setting [7]) is 7%; in experiment [5] (setting [8]), 93% (active); in experiment [5] (at 50.0 µM) it was 87.2% (active); in experiment [6] (setting [7]) it was 11%; in experiment [6] (setting [8]), 90% (active); in experiment [6] (at 50.0 µM), 91% (active).

For the compound `C1=C(c2c(-c3ccccc3)[nH]c3ccccc23)Cc2ccccc21`, the growth inhibition in experiment [1] (setting [7]) is 3%; in experiment [1] (setting [8]), 93% (active); in experiment [1] (at 50.0 µM), 12.6%; in experiment [2] (setting [7]) it was 0%; in experiment [2] (setting [8]) it was 95% (active); in experiment [2] (at 50.0 µM), 43.7%. Besides, the growth inhibition in experiment [3] (setting [7]) was 0%; in experiment [3] (setting [8]) it was 54%; in experiment [3] (at 50.0 µM), 62.1%; in experiment [4] (setting [7]) it was -12%; in experiment [4] (setting [8]), 93% (active); in experiment [4] (at 50.0 µM), 30.2%. In addition, the growth inhibition was -3% in experiment [5] (setting [7]); 58% in experiment [5] (setting [8]); 71.4% (active) in experiment [5] (at 50.0 µM); 3% in experiment [6] (setting [7]); 93% (active) in experiment [6] (setting [8]); 54.8% in experiment [6] (at 50.0 µM).
